Tested on: FXR:RXRa (NR concentration 270 nM, RXRa partner concentration 90 nM)
Assay: PBM binding z-score (relative to random genomic background probes); higher = stronger binding; sequences stand for … in GC…GCGATTGACAGCGTAGAATGAAGG
Procedure, shortened: (§1)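 Ligand-free nuclear receptor dimers were bound for 1 h to custom Agilent 4×180K protein-binding microarrays. Detection used antibodies against each partner (one per run). Binding z-scores rest on regression-normalized fluorescence, with random background probes as the reference.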

Row | Sequence | PBM binding z-score
1 | CCGACTGGGCCAAAGGTTACCATACTCAGTACGA | 1.06
2 | AGTAAAAGTTCATCTAGGTAACGTAAGATATGCT | 6.26
3 | CCTTACGGGTCACTGACAGGTTATATCATTTGGA | 5.35
4 | GCGACTGGGGCATCAGCAGCTTACCATAACTTAA | -0.818
5 | GCTGCTAGGTCAACTAATGGTCAGCTAAAGCTCG | 3.23
6 | CCTACTGGGCCACGAAGGGTCATTGATTCAGTGA | 2.42
7 | ACAGACAGGTGATGAAGGTAACTAAGGCTATCAT | -0.0463
8 | TCTTGTAGATCAAGCAGGTTGAGAAAGCCTGAGT | 0.128
9 | TCTATTAGTTGATTAGGGCGACCGAAACAGCGGA | 0.395
10 | CTACCAAGGTGAGCAAGGTCGTTGATTACTATTC | 0.474
11 | ATCGAAAGGTCGTGAGGTGGGTATACAGAAAGGC | 5.14
12 | CTCGAAAGGTCGCTTGAGGTGAGTATACGGATAA | 4.18
13 | CCTTACGGGTCAAGGCTATAGCACGGGTGGTACG | 5.49
14 | AGAATGAGGTTATTAAGATTAGGGAATTGCGGTC | 1.47
15 | TCTCGGAGGACTCGAAAGGTCAGAGCTCGACATC | 1.95
16 | ATCTCTAGGTATAGTTCAGTGAAAGATCGATAGA | 0.622
17 | CATACTAGGTCACGAAAGGTCAAAGTCGAATGAC | 7.5
18 | CCTACTGGGCCCAAGGTCATTGATTCCAATGCTC | 2.45
19 | GGAACGATGGCAAGTTGATAGCAGAGTTTGATGG | -0.624
20 | TCTTGTAGATCATAGGTTAAGAAAGCCGAAGCCT | 1.15

Row | Sequence | PBM binding z-score
21 | CGTCCAAGGTCAAAGGCCAGTGAAGAGATGACGG | 7.32
22 | TCATATAGGTAAACAAGTGAAAGTCCGTAAGTTA | 1.87
23 | CCTTACGGGTCACTGACAGGTTATAACATTTGGA | 5.58
24 | ATATGTACGTTATCGGGTCATTCAGTTTGCGCAT | 2.05
25 | CCTTCTGGGCCAAGGTCATTGATCAGTCAAAGCA | 2.83
26 | TCTATTCGTTGAAGGGCAACCGACGAGTCCGTTT | 0.909
27 | CATAGTTGGTCAGGAGGTCACACACCGGATATGA | 3.73
28 | CGTCCAAGGTCAGCAGGTCAGTGATAGCGACGTG | 5.6
29 | AACTCTAGGTAACAAGTTCAGTGAAAGAGAGGAC | 0.335
30 | CCTACTGGGCCATTCAGAGTTCATTGATCATATG | 0.991
31 | CCTACTGGTCCAAAAAGGTCATTGATGCCGATAA | 3.82
32 | AGAATGAGGTTAACATCAGGGAAACAGAATACAT | 2.93
33 | CCTACTGGGCCAAAGGTCATTAATTCCAATGCTC | 4.33
34 | TAGCCTGGGTCAGATCGGGCCAGTATACGCTATA | 1.63
35 | ACAGACAGGTGATGGAGGTAACTCAGGCTATCAT | -0.104
36 | AGAATGAGGTTATTACGATCAGGGAATTGCGGTC | 2.01
37 | TCCTGTAGATCAATAGAGGTTAAGAAAGTGCGCT | 0.952
38 | ACAGACAGGTGATGAGGGTAACTCAGGCTATCAT | 0.367
39 | GCTGCTAGGACAACTGATGGTCAGCTAAAGCTCG | -0.547
40 | ACTAGCAGGCCAAGTTTGGGTCACTCGAACAAAG | 0.398

Tested on: LXRa:RXRa (NR concentration 270 nM, RXRa partner concentration 90 nM)
Assay: as above
Procedure, shortened: as §1

Row | Sequence | PBM binding z-score
41 | CCGACTGGGCCAAAGGTTACCATACTCAGTACGA | 1.26
42 | AGTAAAAGTTCATCTAGGTAACGTAAGATATGCT | 5.78
43 | CCTTACGGGTCACTGACAGGTTATATCATTTGGA | 4.27
44 | GCGACTGGGGCATCAGCAGCTTACCATAACTTAA | -0.694
45 | GCTGCTAGGTCAACTAATGGTCAGCTAAAGCTCG | 2.87
46 | CCTACTGGGCCACGAAGGGTCATTGATTCAGTGA | 2.97
47 | ACAGACAGGTGATGAAGGTAACTAAGGCTATCAT | -0.218
48 | TCTTGTAGATCAAGCAGGTTGAGAAAGCCTGAGT | 0.187
49 | TCTATTAGTTGATTAGGGCGACCGAAACAGCGGA | 0.617
50 | CTACCAAGGTGAGCAAGGTCGTTGATTACTATTC | 0.615
51 | ATCGAAAGGTCGTGAGGTGGGTATACAGAAAGGC | 4.18
52 | CTCGAAAGGTCGCTTGAGGTGAGTATACGGATAA | 3.88
53 | CCTTACGGGTCAAGGCTATAGCACGGGTGGTACG | 3.26
54 | AGAATGAGGTTATTAAGATTAGGGAATTGCGGTC | 1.57
55 | TCTCGGAGGACTCGAAAGGTCAGAGCTCGACATC | 2.86
56 | ATCTCTAGGTATAGTTCAGTGAAAGATCGATAGA | 1.11
57 | CATACTAGGTCACGAAAGGTCAAAGTCGAATGAC | 8.25
58 | CCTACTGGGCCCAAGGTCATTGATTCCAATGCTC | 2.46
59 | GGAACGATGGCAAGTTGATAGCAGAGTTTGATGG | -0.756
60 | TCTTGTAGATCATAGGTTAAGAAAGCCGAAGCCT | 0.999

Row | Sequence | PBM binding z-score
61 | CGTCCAAGGTCAAAGGCCAGTGAAGAGATGACGG | 5.28
62 | TCATATAGGTAAACAAGTGAAAGTCCGTAAGTTA | 1.33
63 | CCTTACGGGTCACTGACAGGTTATAACATTTGGA | 4.49
64 | ATATGTACGTTATCGGGTCATTCAGTTTGCGCAT | 2.01
65 | CCTTCTGGGCCAAGGTCATTGATCAGTCAAAGCA | 2.99
66 | TCTATTCGTTGAAGGGCAACCGACGAGTCCGTTT | 1.05
67 | CATAGTTGGTCAGGAGGTCACACACCGGATATGA | 3.38
68 | CGTCCAAGGTCAGCAGGTCAGTGATAGCGACGTG | 3.86
69 | AACTCTAGGTAACAAGTTCAGTGAAAGAGAGGAC | 0.477
70 | CCTACTGGGCCATTCAGAGTTCATTGATCATATG | 2.71
71 | CCTACTGGTCCAAAAAGGTCATTGATGCCGATAA | 4.66
72 | AGAATGAGGTTAACATCAGGGAAACAGAATACAT | 2.97
73 | CCTACTGGGCCAAAGGTCATTAATTCCAATGCTC | 4.53
74 | TAGCCTGGGTCAGATCGGGCCAGTATACGCTATA | 0.208
75 | ACAGACAGGTGATGGAGGTAACTCAGGCTATCAT | -0.199
76 | AGAATGAGGTTATTACGATCAGGGAATTGCGGTC | 1.7
77 | TCCTGTAGATCAATAGAGGTTAAGAAAGTGCGCT | 3.56
78 | ACAGACAGGTGATGAGGGTAACTCAGGCTATCAT | -0.0236
79 | GCTGCTAGGACAACTGATGGTCAGCTAAAGCTCG | -0.859
80 | ACTAGCAGGCCAAGTTTGGGTCACTCGAACAAAG | 0.0952

— the supplement of paper PMC6555819
